Where “and” joins values, the source holds several entries; their conditions need not be identical. Equal entries are not always repeated. The campaign covered roughly 5,500 compounds. About 2,000 (36%) were called active. About 18% were inconclusive and are not listed. Rule as the data show it: active = normalized growth mostly below about 0.91 (no sharp cut-off); inconclusive = no clear call, values can overlap the other calls; inactive = mostly above about 0.92. The list shows a part of the results.
Assay: chemical genetic growth profiling, strain panel (AID 1159580);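 also: tested at 20 µM; growth read once vehicle control cultures reached saturation at 30 °C; 1 = growth at the plate median or of vehicle wells; lower values mean less growth of the strain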
Settings: S. cerevisiae deletion strains, growth OD

Measured: normalized growth

C[C@@H]1CC[C@]2(C(=O)O)CC[C@]3(C)C(=CCC4[C@@]5(C)CC[C@H](O)C(C)(C)C5CC[C@]43C)C2[C@H]1C (stereo partly specified)
inactive: locus YAL021C, strain ccr4, active compounds read low 0.995 | locus YAL026C, strain drs2, active compounds read low 1.01 | locus YAL030W, strain snc1, active compounds read low 0.995 | locus YBL061C, strain skt5, active compounds read low 1.01 | locus YBR009C, strain hhf1, active compounds read low 1.01 | locus YBR021W, strain FUR4, active compounds read low 1.03 | locus YBR023C, strain chs3, active compounds read low 1.01 | locus YBR171W, strain sec66, active compounds read low 1 | locus YBR229C, strain ROT2, active compounds read low 1.03 | locus YBR231C, strain swc5, active compounds read low 1.01 | locus YBR279W, strain paf1, active compounds read low 1 | locus YCL011C, strain gbp2, active compounds read low 1 | locus YCL016C, strain dcc1, active compounds read low 1.01 | locus YCL029C, strain bik1, active compounds read low 1 | locus YCL061C, strain MRC1, active compounds read low 0.997 | locus YCL069W, strain vba3, active compounds read low 1.01 | locus YCR088W, strain abp1, active compounds read low 0.993 | locus YDL005C, strain med2, active compounds read low 0.998 | locus YDL035C, strain GPR1, active compounds read low 1.04 | locus YDL040C, strain nat1, active compounds read low 0.992 | locus YDL074C, strain BRE1, active compounds read low 1.07 | locus YDL101C, strain DUN1, active compounds read low 1.03 | locus YDL134C, strain PPH21, active compounds read low 1.08 | locus YDL185W, strain tfp1, active compounds read low 0.999 | locus YDL192W, strain arf1, active compounds read low 1.01 | locus YDR001C, strain nth1, active compounds read low 1 | locus YDR069C, strain doa4, active compounds read low 1 | locus YDR101C, strain arx1, active compounds read low 1.01 | locus YDR137W, strain rgp1, active compounds read low 1.04 | locus YDR150W, strain NUM1, active compounds read low 1.03 | locus YDR159W, strain sac3, active compounds read low 1 | locus YDR162C, strain NBP2, active compounds read low 1.07 | locus YDR195W, strain ref2 0.974 | locus YDR297W, strain sur2, active compounds read low 1 | locus YDR318W, strain mcm21, active compounds read low 0.993 | locus YDR334W, strain swr1, active compounds read low 1 | locus YDR335W, strain msn5, active compounds read low 0.997 | locus YDR388W, active compounds read low 1 | locus YDR392W, strain spt3, active compounds read low 0.911 | locus YDR502C, strain sam2, active compounds read low 0.997 | locus YEL003W, strain gim4, active compounds read low 0.998 | locus YEL037C, strain rad23, active compounds read low 1 | locus YEL061C, strain CIN8 (second series), active compounds read low 0.995 | locus YEL061C, strain CIN8, active compounds read low 1.02 | locus YER015W, strain faa2, active compounds read low 1.01 | locus YER016W, strain bim1, active compounds read low 0.999 | locus YER110C, active compounds read low 1.01 | locus YER111C, strain swi4, active compounds read low 0.984 | locus YER155C, strain BEM2 (second series), active compounds read low 0.992 | locus YER155C, strain BEM2, active compounds read low 1.02 | locus YER167W, strain BCK2, active compounds read low 1.03 | locus YFR010W, strain ubp6, active compounds read low 0.983 | locus YGL078C, strain dbp3, active compounds read low 0.985 | locus YGL167C, strain pmr1, active compounds read low 1 | locus YGL173C, strain kem1, active compounds read low 1.01 | locus YGL227W, strain vid30, active compounds read low 0.994 | locus YGL240W, strain doc1, active compounds read low 0.998 | locus YGL248W, strain PDE1, active compounds read low 1.03 | locus YGL253W, strain hxk2, active compounds read low 1.01 | locus YGR135W, strain pre9, active compounds read low 0.996 | locus YGR229C, strain SMI1, active compounds read low 1.06 | locus YGR252W, strain gcn5, active compounds read low 1.01 | locus YHR013C, strain ard1, active compounds read low 0.996 | locus YHR027C, strain rpn1, active compounds read low 0.995 | locus YHR030C, strain SLT2, active compounds read low 1.02 | locus YHR079C, strain IRE1 (second series), active compounds read low 0.996 | locus YHR079C, strain IRE1, active compounds read low 1.02 | locus YHR094C, strain hxt1, active compounds read low 1.01 | locus YHR129C, strain ARP1, active compounds read low 1.03 | locus YHR142W, strain chs7, active compounds read low 1.03 | locus YHR200W, strain rpn10, active compounds read low 0.986 | locus YIL066C, strain RNR3, active compounds read low 1.07 | locus YIL073C, strain SPO22, active compounds read low 0.999 | locus YIL125W, strain kgd1, active compounds read low 1 | locus YIR030C, strain dcg1, active compounds read low 0.997 | locus YJL092W, strain hpr5, active compounds read low 0.999 | locus YJL095W, strain BCK1 (second series), active compounds read low 0.988 | locus YJL095W, strain BCK1, active compounds read low 1.08 and 1.01 | locus YJL115W, strain asf1, active compounds read low 0.992 | locus YJL129C, strain trk1, active compounds read low 1.01 | locus YJL134W, strain LCB3, active compounds read low 1.02 | locus YJL154C, strain vps35, active compounds read low 0.997 | locus YJL164C, strain tpk1, active compounds read low 1.01 | locus YJL166W, strain qcr8, active compounds read low 1 | locus YJL168C, strain set2, active compounds read low 0.986 | locus YJL187C, strain SWE1 (second series), active compounds read low 1.05 | locus YJL187C, strain SWE1, active compounds read low 0.997 | locus YJR043C, strain POL32, active compounds read low 1.06 | locus YJR066W, strain TOR1, active compounds read low 1.02 | locus YKL068W, active compounds read low 1.01 | locus YKL160W, strain elf1, active compounds read low 1 | locus YKL190W, strain CNB1, active compounds read low 1.02 | locus YKR001C, strain vps1, active compounds read low 1.02 | locus YKR026C, strain gcn3, active compounds read low 0.996 | locus YKR091W, strain srl3, active compounds read low 0.991 | locus YLL001W, strain dnm1, active compounds read low 0.989 | locus YLL026W, active compounds read low 0.989 | locus YLL041C, strain sdh2, active compounds read low 0.995 | locus YLR027C, strain aat2, active compounds read low 1.01 | locus YLR039C, strain RIC1, active compounds read low 1.14 | locus YLR058C, strain SHM2, active compounds read low 1.04 | locus YLR102C, strain apc9, active compounds read low 0.987 | locus YLR113W, strain HOG1, active compounds read low 0.995 | locus YLR221C, strain rsa3, active compounds read low 1 | locus YLR258W, strain gsy2, active compounds read low 1.01 | locus YLR262C, strain YPT6 (second series), active compounds read low 1.02 | locus YLR262C, strain YPT6, active compounds read low 1.11 | locus YLR268W, strain sec22, active compounds read low 1.01 | locus YLR320W, strain mms22, active compounds read low 1.01 | locus YLR330W, strain CHS5, active compounds read low 1.03 | locus YLR342W, strain FKS1 (second series), active compounds read low 1.02 | locus YLR342W, strain FKS1, active compounds read low 1 | locus YLR357W, strain rsc2, active compounds read low 0.975 | locus YLR370C, strain arc18, active compounds read low 0.998 | locus YLR371W, strain rom2, active compounds read low 0.995 | locus YLR384C, strain iki3, active compounds read low 0.995 | locus YLR418C, strain cdc73, active compounds read low 1.02 | locus YML016C, strain PPZ1, active compounds read low 1.03 | locus YML032C, strain rad52, active compounds read low 0.988 | locus YML120C, strain ndi1, active compounds read low 0.999 | locus YML124C, strain tub3, active compounds read low 0.999 | locus YMR058W, strain fet3, active compounds read low 1.01 | locus YMR078C, strain ctf18, active compounds read low 0.976 | locus YMR125W, strain sto1, active compounds read low 0.986 | locus YMR129W, active compounds read low 0.997 | locus YMR205C, strain PFK2, active compounds read low 0.991 | locus YMR223W, strain ubp8, active compounds read low 0.992 | locus YMR231W, strain pep5, active compounds read low 0.998 | locus YMR263W, strain SAP30, active compounds read low 1.04 | locus YMR307W, strain GAS1, active compounds read low 1.15 | locus YNL067W, strain RPL9B, active compounds read low 1.06 | locus YNL071W, strain lat1, active compounds read low 1.01 | locus YNL128W, strain TEP1, active compounds read low 1.04 | locus YNL183C, strain NPR1, active compounds read low 0.993 | locus YNL209W, strain ssb2, active compounds read low 0.993 | locus YNL233W, strain BNI4, active compounds read low 1.05 | locus YNL248C, strain rpa49, active compounds read low 1.01 | locus YNL250W, strain rad50, active compounds read low 0.997 | locus YNL271C, strain bni1, active compounds read low 0.991 | locus YNL298W, strain CLA4, active compounds read low 1.01 | locus YNL307C, strain MCK1, active compounds read low 1.01 | locus YNL322C, strain KRE1 (second series), active compounds read low 0.979 | locus YNL322C, strain KRE1, active compounds read low 1.03 | locus YNR049C, strain mso1, active compounds read low 0.993 | locus YNR052C, strain pop2, active compounds read low 0.982 | locus YOL012C, strain htz1 1.17 | locus YOL147C, strain pex11, active compounds read low 0.992 | locus YOR001W, strain rrp6, active compounds read low 1.01 | locus YOR061W, strain CKA2, active compounds read low 1.03 | locus YOR069W, strain VPS5, active compounds read low 1.02 | locus YOR070C, strain gyp1, active compounds read low 1.01 | locus YOR080W, strain dia2, active compounds read low 0.998 | locus YOR083W, strain WHI5, active compounds read low 0.99 | locus YOR106W, strain vam3, active compounds read low 1.01 | locus YOR136W, strain idh2, active compounds read low 0.993 | locus YOR144C, strain elg1, active compounds read low 0.99 | locus YOR184W, strain ser1, active compounds read low 1.03 | locus YOR231W, strain MKK1, active compounds read low 1.02 | locus YOR265W, strain rbl2, active compounds read low 0.999 | locus YOR270C, strain vph1, active compounds read low 1 | locus YOR290C, strain snf2, active compounds read low 0.995 | locus YOR316C, strain cot1, active compounds read low 1.01 | locus YPL051W, strain arl3, active compounds read low 1.01 | locus YPL055C, strain LGE1, active compounds read low 1.1 | locus YPL078C, strain atp4, active compounds read low 1 | locus YPL106C, strain sse1, active compounds read low 0.984 | locus YPL240C, strain hsp82, active compounds read low 1.01 | locus YPL256C, strain CLN2, active compounds read low 0.993 | locus YPR119W, strain clb2, active compounds read low 1 | locus YPR141C, strain kar3, active compounds read low 0.998 | locus YPR163C, strain tif3, active compounds read low 0.997 | locus YPR167C, strain met16, active compounds read low 1.01 | strain wtn01, active compounds read low 1.02
active: locus YGL086W, strain mad1, active compounds read low 1.28 [resistant] | locus YKL085W, strain MDH1 (second series), active compounds read low 1.33 [resistant] | locus YKL085W, strain MDH1, active compounds read low 1.33 [resistant]
